Measurements: PubChem BioAssay AID720576 (National Center for Advancing Translational Sciences (NCATS), 2013)
The other results are listed elsewhere or left out. A call without a number means that no potency is given here. Records with an inconclusive call do not appear. Activity calls are given as the source filed them. Calls come from the whole dose curve; as a rule, active = well fitted inhibition curve with a large enough effect; inconclusive = small, poorly fitted or top-dose-only effect; inactive = no such curve, though single readings can be large or run the other way.

Assay: qHTS Assay for Inhibitors of Hepatitis C Virus (HCV): Cytotoxicity Counterscreen for Cherry-picked Compounds
From the text: Hepatitis C virus (HCV) infects about 200 million people in the world. Many infected people progress to chronic liver disease including cirrhosis with a risk of developing liver cancer. To date, there is no effective vaccine for hepatitis C. Current therapy based on interferon is only effective in about half of the patients and is associated with significant adverse effects. The fraction of people with HCV who can complete a successful treatment is estimated to be no more than 10 percent. Recent development of direct-acting antivirals against HCV, such as protease and polymerase inhibitors, is promising but still requires combination with peginterferon and ribavirin for maximal efficacy. In addition, these agents are associated with high rate of resistance and many have significant side effects. Due to the lack of a culture system for infectious HCV, the search for new HCV drugs has been greatly hampered. […] High-throughput screening (HTS) with an infectious HCV system would cover the complete spectrum of potentially druggable targets in all stages of HCV lifecycle, and would have more biological relevance than other cell-based assays. […]
Cells were plated in a 1536-wel tissue culture grade plates at a final concentration of 1,000 cells/well (3 uL volume). […] The luminescence signal was read for 15 sec using the PerkinElmer ViewLux plate reader.
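Note: 44 h compound exposure; nearly all actives have a fitted effect of over 55% in size.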

## CC[N+]1(C)CCCC(OC(=O)C(O)(c2ccccc2)c2ccccc2)C1 (configuration not stated)
  Potency: inactive

## CC1=CC(=Cc2sc3ccccc3[n+]2C)C=C(C)O1
  Potency: 7.05 µM (active)
